Inconclusive results are not listed. The source made the active and inactive calls. Calls come from the whole dose curve; as a rule, active = well fitted cell-killing curve with a large enough effect; inconclusive = small, poorly fitted or top-dose-only effect, or effect the other way; inactive = no such curve, though single readings can be large or run the other way.
Test: Quantitative High-Throughput drug screen in 47 multiple myeloma cell lines against the NCATS MIPE library collection: KMS11_JCRBsus cell viability assay (AID 1919873); note: nearly all actives have a fitted effect of over 50% in size
Settings: KMS11 myeloma viability, CellTiter-Glo ATP luminescence, 48 h; series mostly up to 45.8 µM
Outline: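 Myeloma cells (500/well) treated with MIPE 4.0 compounds for 48 h at 37 °C, 5% CO2. Viability read as ATP via CellTiter-Glo luminescence after 5 min at RT; DMSO-only wells = 100%, media-only = 0% viability.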
Potency is the fitted concentration of half-maximal effect.

Q: Which Potency does the source give for `CCOC(=O)c1c(CSc2ccccc2)n(C)c2cc(Br)c(O)c(CN(C)C)c12` here?
A: 18.7 µM (active)

Q: For `O=C(O)c1nc(=O)[nH]c(=O)[nH]1`, which Potency is on record?
A: 11.5 µM (active)

Q: With `Oc1ccc(C=Cc2cc(O)cc(O)c2)cc1` as the molecule, how does the Potency read?
A: 16.6 µM (active)

Q: For `Cc1ccc(C(=O)N(CCCN)[C@@H](c2nc3cc(Cl)ccc3c(=O)n2Cc2ccccc2)C(C)C)cc1`, which Potency is on record?
A: inactive

Q: Which Potency does the source give for `Clc1ccc(COC(Cn2ccnc2)c2ccc(Cl)cc2Cl)c(Cl)c1` (stereo not drawn) here?
A: 23.5 µM (active)

Q: For `CCNC(=O)[C@H]1O[C@@H](n2cnc3c(N)nc(NCCc4ccc(CCC(=O)O)cc4)nc32)[C@H](O)[C@H]1O`, which Potency is on record?
A: inactive

Q: Which Potency does the source give for `CC1=C[C@@H]2[C@@H]([C@@H](O)C[C@@]3(C)[C@H]2C[C@@H](C)[C@]3(O)C(=O)CO)[C@@]2(C)Cc3cnn(-c4ccccc4)c3C=C12` here?
A: 0.0059 µM (active)

Q: For `O=c1[nH]c(=O)n([C@H]2C[C@@H](O)[C@@H](CO)O2)cc1C(F)(F)F`, which Potency is on record?
A: 6.62 µM (active)

Q: With `CN(C)c1nc(Cc2ccc(NC(=O)c3ccc(C(F)(F)F)cc3)cc2)nc(N(C)C)c1CC(=O)O` as the molecule, how does the Potency read?
A: inactive

Q: For `COc1ccc(CCC(=O)Nc2nc3ccc(Cl)cc3s2)cc1OC`, which Potency is on record?
A: 11.8 µM (active)

Q: For `c1ccc(-c2oc3ncnc(NC[C@@H]4CCCO4)c3c2-c2ccccc2)cc1`, which Potency is on record?
A: 16.6 µM (active)

Q: With `Cc1ccc(C(=O)N(CCCN)[C@@H](c2oc3cc(Cl)ccc3c(=O)c2Cc2ccccc2)C(C)C)cc1` as the molecule, how does the Potency read?
A: inactive

Q: With `C=C1c2cccc(O)c2C(O)=C2C(=O)[C@@]3(O)C(O)=C(C(N)=O)C(=O)[C@@H](N(C)C)[C@@H]3[C@@H](O)[C@H]12` as the molecule, how does the Potency read?
A: inactive

Q: For `C[C@@H]1CCO[C@H]2Cn3cc(C(=O)NCc4ccc(F)cc4F)c(=O)c(O)c3C(=O)N12`, which Potency is on record?
A: 18.7 µM (active)

Q: Which Potency does the source give for `C[C@@H](O)[C@H]1C(=O)N2C(C(=O)OCOC(=O)C(C)(C)C)=C(SC3CN(C4=NCCS4)C3)[C@H](C)[C@H]12` here?
A: inactive

Q: Which Potency does the source give for `CN1c2ccccc2C(=O)N2CCc3c([nH]c4ccccc34)C21` (stereo not drawn) here?
A: 2.96 µM (active)

Q: Which Potency does the source give for `CN(CC=CC#CC(C)(C)C)Cc1cccc2ccccc12` here?
A: inactive

Q: For `COc1nccc(-c2c(-c3ccc(F)cc3)ncn2C2CCC(O)CC2)n1` (stereo not drawn), which Potency is on record?
A: 4.18 µM (active)

Q: With `CO[C@H]1O[C@@H]2O[C@@]3(C)CC[C@@H]4[C@@H](C)CC[C@@H]([C@H]1C)[C@@]24OO3` as the molecule, how does the Potency read?
A: inactive

Q: With `CC1(C)CC(=O)c2c(C(F)(F)F)nn(-c3ccc(C(N)=O)c(NC4CCC(O)CC4)c3)c2C1` (stereo not drawn) as the molecule, how does the Potency read?
A: 0.0118 µM (active)

Q: With `CC[C@@H]([C@H](C)O)n1ncn(-c2ccc(N3CCN(c4ccc(OCC5CO[C@@](Cn6cncn6)(c6ccc(F)cc6F)C5)cc4)CC3)cc2)c1=O` (stereo partly drawn) as the molecule, how does the Potency read?
A: 11.8 µM (active)

Q: For `CN(C)CCCNC(=O)c1ccc(-c2cc(O)c3ncccc3c2)cc1`, which Potency is on record?
A: 23.5 µM (active)

Q: With `CCCCOCCOc1nc(-c2ccc(C(=O)O)c(F)c2)sc1C` as the molecule, how does the Potency read?
A: inactive
